Drawing on PubChem BioAssay AID624416 (The Scripps Research Institute Molecular Screening Center, 2012), this text covers inhibition for 27 compounds.

Screen size: about 360,000 compounds; about 1,500 (0.42%) were called active. This is one part of a sample in which actives are shown more often than they occur. A number with no mark means an inactive call. Rule as the data show it: active = inhibition above about 8.5%; inactive = the rest.

This test relates to HIV-1 gp120 / PG9 antibody interaction. Kind of test: small molecules engaging PG9 antibody – biochemical, TR-FRET, primary screen (AID 624416). Conditions: TR-FRET gp120-PG9 antibody binding; at 6.7 µM; hits give high values.
Consider `CCCCNC(=O)c1c[nH]c2ccc(S(=O)(=O)Nc3ccc(OCC)cc3)cc2c1=O`, for which the inhibition was 2.91%.
With `O=C(COc1ccc2c3c(c(=O)oc2c1)CCCC3)NCC(O)c1ccccc1` (configuration not stated) the figure was 0.6%.
On to `O=C1C(=O)N(CCN2CCOCC2)C(c2cccc(Cl)c2)/C1=C(/O)c1ccc2c(c1)OCO2` (configuration not stated), for which the inhibition is 30.6% (active).
With `CC(C)CCNC(=O)c1cccnc1Sc1ccccc1` the figure was -0.45%; with `CC1CCCN(c2cccc3c2S(=O)(=O)N(Cc2ccc(F)cc2)[C@@H](C)[C@H](c2ccccc2)O3)C1` (some centres not stated), 0.43%; with `Cc1ccc(F)c(NC(=O)CCOc2ccccc2C)c1`, -0.27%.
With `C#CCN([C@@H](C)C(=O)OCC)S(=O)(=O)c1ccc(Br)cc1F` the figure was -1.25%; with `O=C(O)CCCCCNc1ncnc2ccc(Br)cc12`, 18.3% (active); with `O=C(CCC1CCCC1)N=C1SC2CS(=O)(=O)CC2N1Cc1ccccc1` (configuration not stated), 0.63%.
With `CCCCNc1cccc2c1S(=O)(=O)N[C@@H](C)CO2` the figure was -0.83%; with `COC(=O)C1=C(C)N(Cc2ccc(C(F)(F)F)cc2)C(=NCc2ccc(C(F)(F)F)cc2)NC1c1cccc(Cl)c1` (configuration not stated), -0.79%; with `Nc1ncnc2c1ncn2C1OC(CO)CC1O` (configuration not stated), -0.46%.
In the case of `COC(=O)c1cc2c(c3c4cc(F)ccc4n(S(=O)(=O)c4ccccc4)c13)C(=O)N(Cc1ccccc1OC)C2`, the inhibition was 0.8%.
With `CC(=O)Nc1ccc(C(=O)CSc2nc3ccc(C)cc3[nH]2)cc1` the figure was -0.81%.
As to `CC1(C)OC(=O)C2=C(CC(CCc3ccccc3)OC2c2ccc(Cl)cc2)O1` (configuration not stated), the inhibition was 1.11%.
With `FC(F)(F)c1nc(-c2ccccc2)ncc1-c1nnnn1-c1ccccc1`, the inhibition is -0.69%.
In the case of `CC(OC(=O)c1ccc(-n2cnnn2)cc1)C(=O)NCc1ccccc1` (configuration not stated), the inhibition is 1.87%.
In the case of `O=C(O)CCC(=O)Nc1nc2ccc([N+](=O)[O-])cc2s1`, the inhibition is 9.53% (active).
With `O=C(N[C@H](Cc1ccccc1)C(=O)N1CCCN(Cc2cccs2)CC1)[C@H]1O[C@@H](n2ccc(=O)[nH]c2=O)[C@H](O)[C@@H]1O` the figure was -1.49%; with `OC(c1ccccc1)(c1ccccc1)C1CCN(CCCOc2ccc(-c3ccsc3)cc2)CC1`, 1.88%; with `CCOc1cc2ccccc2cc1C(=O)Nc1ccccn1`, 12.2% (active).
On to `O=C(Nc1nnc(-c2ccccc2F)s1)c1ccccc1F`, for which the inhibition is 13.2% (active).
As to `COCCNC(=O)c1cc2c(Br)ccc(Br)c2nc1N`, the inhibition is 9.73% (active).
With `CCc1ccccc1OCC(=O)Nc1ccc2c(c1)OCCO2` the figure was -0.52%.
Regarding `CC(C)C(=O)Nc1cccc(NC(=O)c2ccc([N+](=O)[O-])cc2Cl)c1`, the inhibition is -0.82%.
With `CCOC(=O)Cc1csc(NC(=O)CSc2nnc(-c3cccnc3)n2Cc2ccco2)n1` the figure was -0.33%; with `c1ccc(Cc2ccc(OCCn3ccnc3)cc2)cc1`, -0.66%.
